# Screening results deposited in PubChem BioAssay by several laboratories.
# Sampled rows, rich in hits. Any-hit rate of the full collection: about 2%.
# Beta cell apopt: beta cell apoptosis inhibition; INS-1E cytokine-induced death, ATP luminescence, 48 h; percent of positive-control rescue, neutral wells zero; protection from apoptosis, % (test concentration not listed); actives 0.8% (n = 300,000);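 active = Every replicate reaches about 75%, or at least half do and their mean reaches it too, limit read from the data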;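 also: higher means more ATP so stronger rescue from cytokine killing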
# Jurkat NFkB inh: inhibitors of the PMA/ionomycin-induced NF-kB reporter in Jurkat cells; inhibition, % at 4 µM; AID 435003; PMA/ionomycin-induced NF-kB luciferase reporter, luminescence; actives 0.53% (n = 330,000); in the data active = inhibition above about 50%
# 697 NFkB inh: lowers PMA/ionomycin-induced NF-kB signal in 697 B cells | inhibition, % at 4 µM | 697 B-cell NF-kB luciferase reporter, 16 h | actives 0.33% (n = 330,000); in the data active = inhibition above about 35%
# Calb FLC: affects C. albicans growth with fluconazole; C. albicans CaCi-2 (fluconazole-resistant clinical isolate) + fluconazole, Alamar Blue growth, 48 h; growth inhibition, % (concentration not given with the values); actives 0.57% (n = 300,000); AID 1979;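 active = growth inhibition above about 58% in most replicates, limit read from the data, passing the limit was not always enough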;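 also: all wells also contain fluconazole at 8 µg/ml as a sub-toxic cotreatment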
# Shn3 3UTR inh: reduces Shn3 3'UTR luciferase signal in osteoblasts; Clone20 osteoblast Shn3 3'UTR firefly luciferase, 24 h; inhibition, % at 12.5 µM; actives 0.52% (n = 360,000); AID 588674;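 active = mean inhibition of at least 75% with every replicate also reaching 75%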
# Numbers stand for hits; – = inactive; ? = inconclusive; · = not tested or not shown.
SMILES,Beta cell apopt,Jurkat NFkB inh,697 NFkB inh,Calb FLC,Shn3 3UTR inh
Cc1nc2c(C(=O)NCCC(C)C)c[nH]n2c(=O)c1Cc1ccccc1F,–,–,–,85,–
COc1ccc(-n2nc(C(=O)NCC(=O)N3CCN(c4ccc(F)cc4)CC3)c3ccccc3c2=O)c(OC)c1,–,–,–,99,–
C=C1C(=O)C23CCC4C(C)(C(=O)OC)CCCC4(C)C2CCC1(O)C3 (configuration not stated),·,·,·,·,96
O=C(C[C@H]1C(=O)N(c2ccc(Br)cc2)C[C@@H]1Cc1ccccc1)Nc1ccccc1,·,·,·,·,–
O=c1c(CN2CCN(c3ccccn3)CC2)coc2ccccc12,–,–,–,–,–
CN(C)CCNC(=O)/C(=C/c1ccc(-c2ccc(Cl)cc2Cl)o1)NC(=O)c1ccccc1,99,–,–,?,–
Cc1cc(/C=c2\sc3nc4ccccc4n3c2=O)c(C)n1-c1ccc(C(=O)O)cc1,·,·,·,–,–
C/C(=N\NC(=O)c1ccc(Cl)c(Cl)c1)c1ccc(Br)s1,–,–,–,–,–
Cc1c(C(=O)NCc2ccco2)oc2ccccc12,–,–,–,–,–
O=C(Nc1cccc(NC(=O)c2cccnc2)c1)c1ccccc1,–,–,–,–,–
CCNC(=S)NNC(=O)c1cc(-c2ccccc2C)nc2ccccc12,–,–,–,99,–
Cc1ccc(C)c(-c2nnc(NC(=O)c3ccco3)o2)c1,–,–,–,83,–
CC(=O)Nc1nc2ccccc2[nH]1,–,–,–,–,–
CC(=O)Nc1ccc(S(=O)(=O)N2CCC(NC(=O)C(Cc3ccccc3F)NC(C)=O)CC2)cc1 (configuration not stated),·,–,–,–,–
CCc1ccc(OCCNc2cc(N3CCNC(C)C3)ccc2[N+](=O)[O-])cc1 (configuration not stated),–,–,–,·,89.2
O=C(CSc1ccc(Cl)cc1)Nc1nnc(-c2ccco2)o1,–,–,–,84,–
COc1ccc(-c2ccc(C(=O)NCc3ccc(N(C)C)cc3)c3occc23)c(C)c1,·,·,·,·,–
CN(C)S(=O)(=O)c1cccc(NC(=S)NNC(=O)c2cc3ccccc3cc2O)c1,–,–,–,·,–
CC(=O)NC(C)c1cc(Cl)c2ccccc2c1O (configuration not stated),–,–,–,·,–
OC[C@@H]1CN(Cc2ccc3c(c2)OCO3)C[C@H](n2cnc3c(NCc4ccc(F)cc4)ncnc32)O1,·,·,·,·,–
Cc1cc(C(=O)NNC(=S)NC(C)c2ccccc2)c2ccccc2n1 (configuration not stated),–,–,–,104,–
Cc1noc(C)c1COc1ccccc1C(=O)NNC(=O)c1ccccc1F,–,–,–,·,–
O=[N+]([O-])c1cc(S(=O)(=O)C(F)(F)F)ccc1Sc1nc2ccccc2[nH]1,–,–,–,–,–
CC(C)(C)C(=O)Cn1ncc(Br)c(Br)c1=O,·,·,·,–,89
CC[n+]1c(/C=C2\Sc3ccccc3N2C)ccc2cccc(C)c21,·,·,·,101.9,89.0
SMILES,Beta cell apopt,Jurkat NFkB inh,697 NFkB inh,Calb FLC,Shn3 3UTR inh
CCCCN(C)S(=O)(=O)c1ccc(C(=O)Nc2nnc(-c3ccco3)o2)cc1,–,–,–,98,–
COc1ccc(C2C(C#N)=C(N)Oc3c2ccc2cccnc32)cc1OC (configuration not stated),99,–,–,93,–
CSc1cccc(NC(=O)C2CCCN(S(=O)(=O)c3cccs3)C2)c1 (configuration not stated),–,–,–,–,–
Cc1cccc(N(Cc2cc3ccc(C)cc3[nH]c2=O)S(=O)(=O)c2ccccc2)c1,–,–,–,–,–
O=[N+]([O-])c1cc(Cl)cc(/C=N/NC(=S)Nc2ccc(S(=O)(=O)N3CCOCC3)cc2)c1O,–,–,–,108.6,–
O=C(c1ccc(C(=O)N2CCCc3ccccc32)s1)N1CCCc2ccccc21,–,–,–,114,–
FC(F)(F)c1cnc(NNC(=S)Nc2ccc(Cl)cc2)c(Cl)c1,93,–,–,–,–
Cc1cccc(Cn2nnc3c2C(=O)c2ccccc2C3=O)c1,109.8,–,–,–,–
Cc1cc(C(=O)NNC(=O)c2c(-c3c(Cl)cccc3Cl)noc2C)no1,–,–,–,–,–
CC(=O)C1=C(C)NC(SCC(=O)c2ccc(Cl)cc2)=C(C#N)C1c1ccco1 (configuration not stated),·,–,–,–,–
COc1ccc(OC)c(N/C(C)=C/C(=O)c2ccccc2)c1,–,–,–,–,–
Cc1ccc(NC2CCCN(C(=O)CCc3ccncc3)C2)cc1C (configuration not stated),–,–,–,–,–
CC(=O)Nc1ccc2nc(C3CC3)n(Cc3ccc(Cl)cc3)c(=O)c2c1,–,–,–,–,–
Cc1ccc(C(=O)N/C(=C\c2ccc(-c3ccc(Br)cc3)o2)C(=O)NCCCN(C)C)cc1,100,–,–,–,–
O=C(c1ccc([N+](=O)[O-])s1)N1CCCc2ccccc21,–,–,–,–,–
CCOC(=O)c1sc(NC(=O)c2cc3ccccc3o2)nc1C,–,–,–,–,–
Cc1ccc(C(=O)CCNc2ccc(Br)cc2)o1,–,–,–,–,–
COc1ccc(CNS(=O)(=O)c2ccc(-n3cnnn3)c(C)c2)cc1,–,–,–,–,–
CCCCN1C(=O)/C(=C2\SC(N3CCCCC3)=NC2=O)c2ccccc21,80,–,–,–,–
CC(C)c1noc2ncc(C(=O)c3cc(Cl)cc(Cl)c3O)cc12,–,–,–,99,–
Cc1cc(C(=O)Nc2ccc3ccccc3c2)oc1C,–,–,–,–,–
Cc1cccc(C)c1NC(=O)CNC(=O)C1CC(=O)N(Cc2ccccc2)C1 (configuration not stated),–,–,–,–,–
CCC(C)c1ccc(NC(=S)NC2CCN(Cc3ccccc3)CC2)cc1 (configuration not stated),111,–,–,–,–
CC1CCC(NC(=O)CCS(=O)(=O)c2ccc3c(c2)CCN3C(=O)C2CC2)CC1 (configuration not stated),–,–,–,–,–
N/C(Cc1ccc(Cl)cc1Cl)=N\OC(=O)Cc1ccccc1,–,–,–,–,–
SMILES,Beta cell apopt,Jurkat NFkB inh,697 NFkB inh,Calb FLC,Shn3 3UTR inh
Cc1ccc(NC(=O)Cn2c(O)c(N=NC(=O)c3cc4ccccc4cc3O)c3ccccc32)cc1,102,·,·,·,–
NC1=C(Br)C(=O)c2ccccc2C1=O,102,–,–,–,–
O=[N+]([O-])c1ccccc1CN1CCN(Cc2c[nH]c3ccccc23)CC1,116,–,–,–,·
COc1ccc2c(CC(=O)OCC(=O)N(C)c3c(N)n(Cc4ccccc4)c(=O)[nH]c3=O)coc2c1,·,·,·,·,94
c1ccc(-c2csc3ncnc(NCC4COc5ccccc5O4)c23)cc1 (configuration not stated),127,·,·,–,–
CCN(CC)C1CCN(C(=O)c2ccc(OC3CCN(Cc4ccccn4)CC3)cc2)C1 (configuration not stated),–,–,–,–,–
Nc1c(-c2ccccc2)nc(Cl)nc1-c1ccccc1,–,–,–,–,–
O=C(N/N=C/c1ccc(O)cc1O)c1ccc(CN2C(=O)c3cccc4cccc2c34)cc1,93.2,–,–,107.8,94.0
